The chains are these.
B1: PhoQ; a variant is named by its letters at X, in order, P23837 (parent)
chain: MKKLLRLFFPLSLRVRFLLATAAVVLVLSLAYGMVALIGYSVSFDKTTFRLLRGESNLFYTLAKWENNKLHVELPENIDKQSPTMTLIYDENGQLLWAQRDVPWLMKMIQPDWLKSNGFHEIEADVNDTSLLLSGDHSIQQQLQEVREDDDDAEMTHSVAVNVYPATSRMPKLTIVVVDTIPVELKSSYMVWSWFIYVLSANLLLVIPLLWVAAWWSLRPIEALAKEVRELEEHNRELLNPATTRELTSLVRNLNRLLKSERERYDKYRTTLTDLTHSLKTPLXXLQXXLRSLRSEKMSVSDAEPVMLEQISRISQQIGYYLHRASMRGGTLLSRELHPVAPLLDNLTSALNKVYQRKGVNISLDISPEISFVGEQNDFVEVMGNVLDNACKYCLEFVEISARQTDEHLYIVVEDDGPGIPLSKREVIFDRGQRVDTLRPGQGVGLAVAREITEQYEGKIVAGESMLGGARMEVIFGRQHSAPKDE

The full ranking holds about 140,000 sequences; the median of “enrichment ratio after two sorts for PhoP signalling” is about 0, and the highest 2% start at about 11. Only a selection was taken, and the highest values are over-represented in it overall.

Variants of B1 are the subject of the test. Description: enrichment ratio after two sorts for PhoP signalling (ratio (wild type AVST 3.29)); higher = more functional. To be noted: with PhoP (E. coli).
As to AEFC, the enrichment ratio turned out to be 6.7.

In the case of KYAC, the enrichment ratio is at most 0.25.

For GGAC, the enrichment ratio is at most 0.25.

For the variant AEYS, the enrichment ratio is 1.65.

With AIAC, the enrichment ratio is 19.1.

Regarding SPAC, the enrichment ratio is at most 0.25.

As for VHAC, the enrichment ratio is at most 0.25.

For the variant NGAC, the enrichment ratio was at most 0.25.

TGAC: the enrichment ratio came to 11.4.

For MDLS, the enrichment ratio is at most 0.25.

As for WPPG, the enrichment ratio was at most 0.25.

As for LANA, the enrichment ratio is at most 0.25.

In the case of GFDD, the enrichment ratio was at most 0.25.

Take LCAI: the enrichment ratio was at most 0.25.

In the case of VLNL, the enrichment ratio is at most 0.25.

As to TIAC, the enrichment ratio turned out to be 12.1.

For the variant WIAC, the enrichment ratio is at most 0.25.

Take AAAC: the enrichment ratio is at most 0.25.

For RIAC, the enrichment ratio is at most 0.25.

On to ADAC, for which the enrichment ratio turned out to be 0.792.

In the case of AKAC, the enrichment ratio was 19.7.

For MYGT, the enrichment ratio is at most 0.25.

As to TEWY, the enrichment ratio stood at 0.326.

For the variant MPYR, the enrichment ratio was at most 0.25.

As to TTHQ, the enrichment ratio worked out at 26.2.

As for YTMQ, the enrichment ratio was determined as 0.469.

GYMQ: the enrichment ratio is at most 0.25.

Consider TTQQ, for which the enrichment ratio came to 21.5.

For LTQQ, the enrichment ratio was at most 0.25.

With TTHP, the enrichment ratio is at most 0.25.

Regarding YTHQ, the enrichment ratio is at most 0.25.

In the case of ITQQ, the enrichment ratio is at most 0.25.

Consider TTMQ, for which the enrichment ratio worked out at 30.4.

As for YIIQ, the enrichment ratio was at most 0.25.

For the variant QERY, the enrichment ratio is at most 0.25.

Take QQLY: the enrichment ratio is at most 0.25.

For the variant CLCR, the enrichment ratio is at most 0.25.

In the case of VMKE, the enrichment ratio was at most 0.25.

Regarding VTRG, the enrichment ratio was at most 0.25.

As for QNQF, the enrichment ratio is at most 0.25.

Turning to ITLT, the enrichment ratio was at most 0.25.

Regarding TTPI, the enrichment ratio was determined as 4.3.

As to TTLA, the enrichment ratio came out at 16.9.

Consider TTLS, for which the enrichment ratio came out at 15.1.

On to YTLS, for which the enrichment ratio turned out to be 4.88.

Consider CTLS, for which the enrichment ratio is at most 0.25.

For the variant YTLT, the enrichment ratio is at most 0.25.

Turning to YTLA, the enrichment ratio came out at 4.01.

As to TTLT, the enrichment ratio is 15.8.

With IYDI, the enrichment ratio is at most 0.25.

In the case of EDSR, the enrichment ratio was at most 0.25.

As for KMPM, the enrichment ratio was at most 0.25.

For YVSD, the enrichment ratio was at most 0.25.

Consider RQYR, for which the enrichment ratio was at most 0.25.

For HAKY, the enrichment ratio was at most 0.25.

Consider DMQN, for which the enrichment ratio is at most 0.25.

Take MLWE: the enrichment ratio was at most 0.25.

For TNAY, the enrichment ratio was determined as 2.94.

On to MNHF, for which the enrichment ratio worked out at 4.26.

As to TNAQ, the enrichment ratio amounted to 4.37.

MNYI: the enrichment ratio was 9.81.

Consider MNNY, for which the enrichment ratio is 15.3.

MNAY: the enrichment ratio stood at 17.

Consider MNHP, for which the enrichment ratio is at most 0.25.

Consider MNYY, for which the enrichment ratio was at most 0.25.

Turning to MNAQ, the enrichment ratio turned out to be 11.8.

On to FVVQ, for which the enrichment ratio was at most 0.25.

Regarding PGYA, the enrichment ratio was at most 0.25.

As for ELDY, the enrichment ratio is at most 0.25.

Turning to SGDL, the enrichment ratio was at most 0.25.

Regarding GGCL, the enrichment ratio was 8.88.

For the variant SGGL, the enrichment ratio was 6.41.

TGCL: the enrichment ratio was 22.4.

On to SGCL, for which the enrichment ratio was 15.6.

Consider RGCL, for which the enrichment ratio was at most 0.25.

For NSCL, the enrichment ratio was at most 0.25.

On to TSCL, for which the enrichment ratio was 19.6.

For CSCS, the enrichment ratio was at most 0.25.

Consider KSCL, for which the enrichment ratio is at most 0.25.

With CSCL, the enrichment ratio was 16.1.

Regarding FSCL, the enrichment ratio was 8.2.

Regarding PKNL, the enrichment ratio is at most 0.25.

Consider TSYE, for which the enrichment ratio was at most 0.25.

Take RGSH: the enrichment ratio is at most 0.25.

In the case of NMFD, the enrichment ratio was at most 0.25.

As to IIHI, the enrichment ratio was at most 0.25.

For the variant LILE, the enrichment ratio is at most 0.25.

Take NHCE: the enrichment ratio is at most 0.25.

For NSGM, the enrichment ratio was at most 0.25.

As to HPWS, the enrichment ratio was at most 0.25.

As for GNNL, the enrichment ratio stood at 2.95.

Regarding GNCL, the enrichment ratio was 18.1.

For YHCL, the enrichment ratio was at most 0.25.

For the variant YSKR, the enrichment ratio was at most 0.25.

Turning to RNAK, the enrichment ratio is at most 0.25.

On to ATTI, for which the enrichment ratio came to 13.7.

Regarding AITM, the enrichment ratio was determined as 23.3.

Regarding ATPM, the enrichment ratio is 0.758.

With ATTM, the enrichment ratio amounted to 16.6.

In the case of ATTK, the enrichment ratio came to 10.4.

As to GHTM, the enrichment ratio was at most 0.25.

For the variant KKTM, the enrichment ratio was at most 0.25.

Regarding ADTM, the enrichment ratio was at most 0.25.

Regarding GNTM, the enrichment ratio turned out to be 1.94.

With ATWM, the enrichment ratio was at most 0.25.

Regarding ATTA, the enrichment ratio is at most 0.25.

For ANTM, the enrichment ratio was determined as 44.

In the case of GVVP, the enrichment ratio is at most 0.25.

As to QMYN, the enrichment ratio was at most 0.25.

Consider EFPL, for which the enrichment ratio is at most 0.25.

For the variant KIKD, the enrichment ratio is at most 0.25.

Regarding EALR, the enrichment ratio is at most 0.25.

Consider FKYT, for which the enrichment ratio was at most 0.25.

For the variant VDAS, the enrichment ratio is at most 0.25.

Consider EAHV, for which the enrichment ratio is at most 0.25.

As to NFSK, the enrichment ratio was at most 0.25.

Regarding DNFH, the enrichment ratio is at most 0.25.

With TKWF, the enrichment ratio stood at 13.4.

Take QGWF: the enrichment ratio came out at 18.8.

On to FQWF, for which the enrichment ratio was at most 0.25.

Take QPWF: the enrichment ratio was at most 0.25.

Turning to QKWF, the enrichment ratio was determined as 12.7.

Consider QRWF, for which the enrichment ratio is at most 0.25.

In the case of KSWF, the enrichment ratio is at most 0.25.

Regarding HKWF, the enrichment ratio is at most 0.25.

FFWF: the enrichment ratio was at most 0.25.

As for VAKP, the enrichment ratio was at most 0.25.

For the variant YQPA, the enrichment ratio was at most 0.25.

Consider LESI, for which the enrichment ratio was at most 0.25.

As to MTAV, the enrichment ratio came to 7.37.

Turning to AMKH, the enrichment ratio was at most 0.25.

For the variant VGAQ, the enrichment ratio is at most 0.25.

In the case of RNKK, the enrichment ratio was at most 0.25.

With WHKS, the enrichment ratio was at most 0.25.

Regarding HTKL, the enrichment ratio is at most 0.25.

For NMNA, the enrichment ratio was at most 0.25.

For the variant TMPT, the enrichment ratio was at most 0.25.

TMNI: the enrichment ratio worked out at 3.75.

Regarding TMGD, the enrichment ratio turned out to be 3.55.

Regarding TMAT, the enrichment ratio amounted to 11.2.

For the variant TMNA, the enrichment ratio was 24.8.

Take TMTD: the enrichment ratio was at most 0.25.

Take TMND: the enrichment ratio came out at 21.9.

As to TMNT, the enrichment ratio amounted to 11.9.

Regarding DMNA, the enrichment ratio was at most 0.25.

With TMNS, the enrichment ratio is 7.25.

Take TMKT: the enrichment ratio was at most 0.25.

Take AFCP: the enrichment ratio is at most 0.25.

Regarding QIMN, the enrichment ratio was at most 0.25.

YLAK: the enrichment ratio was at most 0.25.

Regarding NTVM, the enrichment ratio is at most 0.25.

Turning to PIIP, the enrichment ratio was at most 0.25.

Turning to IRSI, the enrichment ratio was at most 0.25.

The record behind these values is a collection of fitness landscapes (doi:10.1126/science.1257360).
